# Measurements reported in the supplement of paper PMC6992640.
# Counter-ions that a name gives are not always drawn. ± gives the standard deviation of the averaged measurements.
# Columns and labels:
# Experiment in all cases: cell viability (% of vehicle); higher = less cytotoxic
# Conditions in all cases: 10 µM; 72 h
# [1] = tested on: HCI01 (cells of a triple-negative basal-like breast cancer xenograft)
# [2] = tested on: HCI03 (cells of an ER-positive luminal breast cancer xenograft)
# [3] = tested on: HCI09 (cells of a triple-negative luminal androgen receptor type breast cancer xenograft)
# [4] = tested on: HCI11 (cells of an ER-positive luminal breast cancer xenograft)
# [5] = tested on: HCI13 (cells of an ER-positive luminal breast cancer xenograft)
# [6] = tested on: HCI16 (cells of a triple-negative basal-like breast cancer xenograft)
# [7] = tested on: UCD52 (cells of a triple-negative basal-like breast cancer xenograft)
# [8] = tested on: WHIM2 (cells of a triple-negative basal-like breast cancer xenograft)
# [9] = tested on: WHIM30 (cells of a triple-negative basal-like breast cancer xenograft)
# 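Also: PDX cells carrying CMV promoter-driven luciferase, viability read as total photon flux per second by IVIS imaging following D-luciferin, vehicle control 0.1% DMSO.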
Compound,cell viability [1],cell viability [2],cell viability [3],cell viability [4],cell viability [5],cell viability [6],cell viability [7],cell viability [8],cell viability [9]
Cc1nnc(NS(=O)(=O)c2ccc(N)cc2)s1 [Sulfamethizole],102 ± 17,119,91.2 ± 4.5,87,89.2 ± 14,114,81.2 ± 3.9,91.3 ± 4.2,88.3 ± 5
CC(=O)OC1(C(C)=O)CCC2C3CCC4=CC(=O)CCC4=C3C(c3ccc(N(C)C)cc3)CC21C (configuration not stated) [Ulipristal acetate],97.9 ± 26,116,82.5 ± 9,78.9,92.8 ± 17,117,93.4 ± 5.8,105 ± 2.1,111 ± 18
Oc1ccc(OC2CCCCO2)cc1 (configuration not stated) [Deoxyarbutin],103 ± 22,138,127 ± 11,112,84.9 ± 5.5,145,129 ± 4.3,132 ± 34,117 ± 11
COc1c(N2CCNC(C)C2)c(F)cc2c(=O)c(C(=O)O)cn(C3CC3)c12 (configuration not stated) [Gatifloxacin],99.3 ± 31,81.1,75 ± 10,124,82.6 ± 7.6,92.2,140 ± 6.7,59.6 ± 23,124 ± 24
CCC1OC(=O)C(C)C(OC2CC(C)(OC)C(O)C(C)O2)C(C)C(OC2OC(C)CC(N(C)C)C2O)C(C)(O)CC(C)C(=O)C(C)C(O)C1(C)O (configuration not stated) [Erythromycin],106 ± 13,101,96.7 ± 12,92.7,77.2 ± 9.7,113,95 ± 17,118 ± 36,167.6 ± 0.38
Cc1ccsc1C(=CCCN1CCC[C@@H](C(=O)O)C1)c1sccc1C [Tiagabine hydrochloride],100 ± 1.8,93.2,90.8 ± 14,86.4,96.1 ± 6.3,95.6,97.2 ± 14,109 ± 34,105 ± 2
N[C@@H](Cc1cc(I)c(Oc2cc(I)c(O)c(I)c2)c(I)c1)C(=O)O [L-Thyroxine],66.5 ± 44,151,114 ± 14,93.3,150 ± 56,136,85 ± 2.5,93.6 ± 27,177 ± 6.2
COc1ccc(CN(CCN(C)C)c2ccccn2)cc1.O=C(O)/C=C\C(=O)O [Mepyramine maleate],93.8 ± 18,133,88.5 ± 12,93.9,85.6 ± 8.7,107,112 ± 8.7,94.4 ± 8.4,111 ± 6
COC(=O)C1=C(C)NC(C)=C(C(=O)OCC(C)C)C1c1ccccc1[N+](=O)[O-] (configuration not stated) [Nisoldipine],98.3 ± 32,109,27.4 ± 1.6,74,93.1 ± 39,180,84.1 ± 5.2,88.6 ± 17,123 ± 16
NC(=O)CC[C@H](N)C(=O)O [L-Glutamine],85.6 ± 8.7,92.8,92.2 ± 25,87.4,101.1 ± 0.78,97.3,82.9 ± 3.6,104 ± 3.9,70.6 ± 7.1
O=C1OC(C(O)CO)C([O-])=C1O.[Na+] (configuration not stated) [Sodium ascorbate],94.7 ± 14,87,90.3 ± 1.3,87,52 ± 6.5,92.3,77.3 ± 8.9,115 ± 31,120 ± 3
CCN1CCN(C(=O)NC(C(=O)NC2C(=O)N3C2SC(C)(C)C3C(=O)[O-])c2ccccc2)C(=O)C1=O.[Na+] (configuration not stated) [Piperacillin Sodium],109 ± 7.5,91.8,76.1 ± 26,92.6,88.4 ± 1.3,111,108 ± 17,105 ± 18,152 ± 15
NC(CO)(CO)CO.O=C(c1ccccc1)c1ccc2n1CCC2C(=O)O (configuration not stated) [Ketorolac tromethamine salt],123 ± 15,174,146 ± 70,102,122 ± 26,131,145.6 ± 0.93,130 ± 15,116 ± 4.2
CN1CCCC(n2nc(Cc3ccc(Cl)cc3)c3ccccc3c2=O)CC1.Cl (configuration not stated) [Azelastine HCl],142 ± 46,106,101 ± 1.3,69.2,113 ± 22,116,57.6 ± 17,78.7 ± 8.4,94.9 ± 6.3
CC(=O)N(CC(O)CO)c1c(I)c(C(=O)NCC(O)CO)c(I)c(C(=O)NCC(O)CO)c1I (configuration not stated) [Iohexol],117 ± 33,116,96.5 ± 2.9,83.2,133 ± 9.7,122,101 ± 6.7,99.2 ± 2.7,95.9 ± 8.9
COc1c(N2CC3CCCNC3C2)c(F)cc2c(=O)c(C(=O)O)cn(C3CC3)c12.Cl (configuration not stated) [Moxifloxacin HCl],132 ± 5.7,124,97.1 ± 3.3,120,113 ± 14,114,133 ± 11,92.3 ± 8.9,134 ± 16
CC1=C2N=C(C=C3N=C(C(C)=C4[N-]C(C)(C5N=C1C(C)(CCC(=O)NCC(C)OP(=O)([O-])OC1C(CO)OC(n6cnc7cc(C)c(C)cc76)C1O)C5CC(N)=O)C(C)(CC(N)=O)C4CCC(N)=O)C(C)(CC(N)=O)C3CCC(N)=O)C(C)(C)C2CCC(N)=O.[CH3-].[Co+3] (configuration not stated) [Methylcobalamin],81.6 ± 13,132,112 ± 14,91.1,112 ± 2.5,106,112 ± 9.1,91.3 ± 23,106.57 ± 0.028
NNC(=O)c1ccncc1 [Isoniazid],97.4 ± 7.2,109,92.6 ± 10,87.2,119 ± 13,127,72.6 ± 13,95.6 ± 4,114 ± 3.3
COc1ccc2c(c1)c(CC(=O)OCC(=O)O)c(C)n2C(=O)c1ccc(Cl)cc1 [Acemetacin],108 ± 3.5,113,97.6 ± 29,97.4,111 ± 9,106,78.2 ± 5,86.9 ± 22,76.6 ± 11
CCN(CC)CCNC(=O)c1cc(Cl)c(N)cc1OC [Metoclopramide],112 ± 6.5,107,90.8 ± 17,94.6,121 ± 10,72.6,98.01 ± 0.093,88.4 ± 2.2,113 ± 27
CCOc1cc(N)c(Cl)cc1C(=O)NCC1CN(Cc2ccc(F)cc2)CCO1.O=C(O)CC(O)(CC(=O)O)C(=O)O (configuration not stated) [Mosapride Citrate],138 ± 14,110,83.1 ± 9.6,116,103 ± 23,118,106 ± 2.8,82.6 ± 16,136 ± 5.5
NC(CC(=O)N1CCn2c(nnc2C(F)(F)F)C1)Cc1cc(F)c(F)cc1F.O.O=P(=O)OO.[HH] (configuration not stated) [Sitagliptin phosphate monohydrate],134 ± 15,154,94.1 ± 15,131,135 ± 37,135,120 ± 3.7,115.8 ± 0.55,144 ± 14
Cc1onc(-c2ccccc2)c1-c1ccc(S(N)(=O)=O)cc1 [Valdecoxib],126 ± 28,126,85.3 ± 11,98,109 ± 1.1,99.8,74 ± 11,95.5 ± 4.2,78.92 ± 0.35
